Screening data: PubChem, National Center for Advancing Translational Sciences (NCATS)
ELG1 DNA repair = inhibitors of ELG1-dependent DNA repair in HEK293T cells; AID 504467; hit rate 2.3% among 330,000; Potency, µM (titrated, usually from 46.1 µM), for the others: at the highest dose activity change, negative = inhibition, usual class: inhibitors; HEK293T ELG1-luciferase reporter, luminescence, 16 h; DNA damage induced by 5-fluorouridine; further: potency means the concentration at half of the fitted maximal effect; nearly all actives have a fitted effect of over 55% in size
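Overnight (16 hr) co-exposure of 2,000 cells/well to 5-fluorouridine and compound at 37 °C preceded detection. Luciferase was quantified via ONE-Glo luminescence; loss of signal denotes inhibition.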
IL-1B inflam inh = blocks inflammasome-driven IL-1 beta release; THP-1 LPS/ATP IL-1B secretion, AlphaLISA, 16 h; active compounds read low; activity change, % at 57.5 µM; hit rate 4.7% among 360,000; in the data active means activity change below about -50%; inconclusive means mostly about -30% to -49%
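Secreted IL-1B measured by AlphaLISA bead assay after 16 h compound exposure of THP-1 cells; compounds (final up to 57.5 uM) added 1 h before LPS (250 ng/mL) and ATP (1.25 mM) stimulation; lower signal means less secretion.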
HT1080-NT tox = kills 2HG-producing HT-1080-NT fibrosarcoma cells; HT-1080-NT fibrosarcoma viability, CellTiter-Glo ATP luminescence, 48 h; Potency, µM (titrated, usually from 46.1 µM), inactives show at the top dose activity, negative = less viability, actives largely listed as cytotoxic; hit rate 1.6% among 360,000; AID 686970;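 further: NT is the 2HG producing partner of a matched IDH1 knockdown line; potency means the concentration at half of the fitted maximal effect; 0% = DMSO-treated cells and -100% = media-only wells without cells; nearly all actives have a fitted effect of over 55% in size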
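A 48-hour cytotoxicity screen used HT-1080-NT cells plated 2 hours before compound delivery. ATP-based CellTiter-Glo luminescence measured viability, normalized to DMSO and no-cell controls.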
TDP1 cell CPT = DT40-hTDP1 cell growth loss with CPT. AID 686979. hit rate 12% among 420,000. Potency, µM (highest dose often 46.2 µM), without a hit: at the top dose activity change, negative = growth inhibition, actives largely listed as inhibitors. chicken DT40 Tdp1-/-;hTDP1 cells + 20 nM CPT, ATP luminescence, 48 h; further: potency means the concentration at half of the fitted maximal effect; nearly all actives have a fitted effect of over 55% in size
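Chicken DT40 Tdp1-/- cells complemented with human TDP1, 400 cells/well, exposed to compounds plus 20 nM camptothecin for at least 48 h at 37 C; viability read as ATP content by CellTiter-Glo luminescence.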
TDP1 cell noCPT = qHTS for Inhibitors of human tyrosyl-DNA phosphodiesterase 1 (TDP1): qHTS in cells in absence of CPT; hit rate 15% among 420,000; AID 686978, 2013; DT40 Tdp1-/- hTDP1 cells, no CPT, ATP luminescence, 48 h; Potency, µM (top dose mostly 46.2 µM), for the others: at the highest dose activity change, negative = growth inhibition, actives largely listed as inhibitors; further: potency means the concentration at half of the fitted maximal effect; nearly all actives have a fitted effect of over 55% in size
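Luminescent ATP content (CellTiter-Glo) served as the growth readout. Knockout chicken DT40 cells expressing human TDP1 were exposed to compounds without camptothecin for a minimum 48 hr at 37 °C.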
HT1080 IDH1KD tx = kills HT-1080 cells with IDH1 knockdown; HT-1080 IDH1 knockdown viability, ATP luminescence, 48 h; Potency, µM (series often up to 46.1 µM), for the others: at the highest dose activity, negative = toxicity, actives largely listed as cytotoxic; hit rate 2% among 360,000;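 further: potency means the concentration at half of the fitted maximal effect; 0% = DMSO wells and -100% = cell-free medium wells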
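After a 2 h attachment period, IDH1KD HT-1080 cells took pin-transferred compound for 48 h at 37 °C; ATP-based luminescence after 10 min room-temperature reagent incubation reported viability.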
* = called active by the depositor; ? = inconclusive; · = no result given. Only some compounds are listed: those with a hit (about 19% of all), similar ones and a draw of the others. Unless noted, the call rests on the fitted dose curve; in most records, active means well fitted curve in the direction sought with a large enough effect; inconclusive means small, poorly fitted or top-dose-only effect, or another doubt; inactive means no such curve, though single readings can be large; an effect the other way counts as inactive or inconclusive. Unless noted, on the % scale 0 is the no-effect control and ±100 the full control effect.

SMILES | ELG1 DNA repair | IL-1B inflam inh | HT1080-NT tox | TDP1 cell CPT | TDP1 cell noCPT | HT1080 IDH1KD tx
CN1c2ccccc2-c2ccccc2S1(=O)=O | · | 30 | 13% | 32µM* | ? | 1%
CCc1nnc(NS(=O)(=O)c2ccc(NCc3ccccc3O)cc2)s1 | 0% | 49 | 7% | 3% | -1% | 7%
Cc1cc(Br)cn2c(Cc3ccsc3)c(-c3ccccc3)nc12 | · | 16 | -16% | ? | ? | -15%
Cc1ccc(S(=O)(=O)NC(=O)Cn2nnc(-c3ccccc3)c2COc2ccc3ccccc3c2)cc1 | · | 18 | -6% | 0% | -5% | 0%
O=C(CSc1ccsc1[N+](=O)[O-])NCCc1ccc(Cl)cc1 | 12% | 18 | -3% | ? | -19% | -14%
COCc1cc(=O)[nH]c(/N=C(\N)Nc2cccc(Cl)c2)n1 | -20% | 23 | 8% | ? | ? | 9%
Nc1cc(=O)[nH]c(SCC(=O)N2N=C(c3ccc(Cl)cc3)CC2c2ccco2)n1 (centres undefined) | -5% | -26 | -19% | 18µM* | ? | -19%
COc1ccc(NS(=O)(=O)c2ccc3oc(SC)nc3c2)cc1 | -19% | -14 | -8% | 12µM* | 9.2µM* | -23%
O=S(=O)(Nc1ccc2c3c(cccc13)CC2)c1ccccc1 | · | 6 | -9% | ? | 13µM* | -4%
CC(=O)Nc1ccc(N=Nc2ccccc2)cc1[N+](=O)[O-] | · | -1 | ? | 4% | -21% | -26%
Cc1sc2nc(COC(=O)c3ccc(Cl)c(N)c3)[nH]c(=O)c2c1C | ? | 0 | 11% | 16µM* | 7.3µM* | 9%
COc1cccc(/C=C/c2nc(C#N)c(NCCc3ccc(OC)c(OC)c3)o2)c1 | · | · | · | ? | -87% | ·
CCOC(=O)N1CCC(NC(=O)c2ccc3c(c2)N(CC)CCS3)CC1 | · | 20 | 0% | 21µM* | ? | -15%
N#C/C(=C\Nc1ccc2cn[nH]c2c1)c1nc(-c2ccc(Cl)cc2)cs1 | 3% | 48 | 18µM* | ? | 23µM* | 15µM*
CCc1ccc(-n2c(SCC(=O)NC3CCS(=O)(=O)C3)nc3ccccc3c2=O)cc1 (centres undefined) | -1% | -16 | 5% | -3% | 5% | 2%
CN(CC(=O)Nc1ccc(Cl)cc1)C1=NS(=O)(=O)c2ccccc21 | 11% | 18 | 3% | 0% | 8% | 1%
COc1cccc(Cn2cnc3c(NS(=O)(=O)c4ccc(Cl)cc4Cl)c(C)c(C)cc32)c1 | -18% | -11 | -18% | ? | ? | -14%
CCc1ccc(/C=C(\C#N)C(=O)NC2CCS(=O)(=O)C2)cc1 (centres undefined) | -1% | -16 | -6% | -9% | -15% | -4%
CCOC(=O)c1sc(Nc2nc3c(OC)cccc3s2)cc1C | ? | ? | -23% | ? | 16µM* | ?
Cc1cc(NC(=O)CC#N)n(-c2nc3ccccc3[nH]2)n1 | 12µM* | 8 | 8% | ? | ? | 3%
CCn1cc(CN2CCC(C(=O)Nc3ccc(Oc4ccccc4)nc3)CC2)cn1 | -15% | 4 | -7% | -68% | 21µM* | 6%
COc1cc(/C=C/C(=O)c2ccc(NS(=O)(=O)c3ccc(C)cc3)cc2)cc(OC)c1O | 10µM* | -103* | ? | ? | ? | ?
CCCCOCCCNC(=O)C[C@@H]1C[C@@]2(C(=O)OC)CC(C)(C)CC=C2N(Cc2ccccc2)C1=O | · | ? | -23% | 21µM* | ? | -11%
COc1cc(C(=O)Nc2cc(-c3cn4cccnc4n3)ccc2C)cc(OC)c1OC | ? | 15 | 14% | -11% | -4% | 3%
Cc1cccc(N2CCN(c3ccc4cc(S(=O)(=O)N5CCC(C)CC5)ccc4n3)CC2)c1C | · | · | · | 1% | -16% | ·
SMILES | ELG1 DNA repair | IL-1B inflam inh | HT1080-NT tox | TDP1 cell CPT | TDP1 cell noCPT | HT1080 IDH1KD tx
O=C1CN(S(=O)(=O)c2cc(C(F)(F)F)ccc2Cl)CCN1 | 8% | 0 | 0% | 1% | 4% | 11%
COc1ccc2c(c1)c(=O)c(S(=O)(=O)c1ccc(Cl)cc1)cn2Cc1cc(C)ccc1C | · | · | · | -21% | ? | ·
COC(=O)[C@H](Cc1ccc(O)cc1)NC(=O)Cn1cnc2c(SC)nc(N)nc21 | 0% | 33 | 0% | -1% | -3% | -1%
CCOc1ccccc1C(=O)Nc1cccc(-c2ccc(N3CCOCC3)nn2)c1 | ? | -62* | -5% | ? | 16µM* | 0%
O=C(Nc1ccc(F)c(Cl)c1)C1Cc2c(-c3ccc4c(c3)OCO4)ccnc2O1 (centres undefined) | · | ? | 16µM* | ? | ? | 26µM*
FC(F)(F)c1ccccc1Cc1c(-c2ccco2)nc2ccc(Br)cn12 | · | -28 | ? | ? | ? | ?
